Source: PubChem BioAssay (NCATS)
Unmarked numbers belong to inactive results. Inconclusive results are not listed. A call without a number means that no potency is given here. Calls of active or inactive are those of the source. The call rests on the fitted dose curve; in most records, active means well fitted curve in the direction sought with a large enough effect; inconclusive means small, poorly fitted or top-dose-only effect, or another doubt; inactive means no such curve, though single readings can be large; an effect the other way counts as inactive or inconclusive.

Assays:
[1] = molecular target: Glutathione peroxidase 1 (Homo sapiens) (UniProt P07203); assay: Primary qHTS Assay for Inhibitors of Recombinant Selenoprotein Glutathione Peroxidase 1 (GPX1) (AID 1845191); further: nearly all actives have a fitted effect of over 65% in size
Procedure, shortened: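 Recombinant GPX1 (10 nM final) was preincubated with compound for 30 min at room temperature, then reacted with 1 mM GSH, 0.5 mM CHP, 0.5 mM NADPH and 100 nM glutathione reductase; NADPH fluorescence (340/450 nm) was read at 0 and 15 min.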

[2] = molecular target: Phospholipid hydroperoxide glutathione peroxidase GPX4 (Homo sapiens) (UniProt P36969); assay: Primary qHTS Assay for Inhibitors of Recombinant Selenoprotein Glutathione Peroxidase 4 (GPX4) (AID 1845192); further: nearly all actives have a fitted effect of over 65% in size; on activity change, negative = inhibition: series mostly up to about 50 µM
Procedure, shortened: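 GR-coupled readout: 100 nM GR, 1 mM GSH, 0.5 mM NADPH; NADPH fluorescence (ex 340/em 450 nm) read at t=0 and after 15 min RT. GPX4 200 nM, preincubated 30 min with compound; substrate 0.5 mM CHP.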

[3] = molecular target: Luciferin 4-monooxygenase (Photinus pyralis) (UniProt P08659); assay: Primary firefly luciferase (FLuc) qHTS assay for identification of artifact compounds. (AID 1845220); further: nearly all actives have a fitted effect of over 60% in size; further: potency means the concentration at half of the fitted maximal effect; on activity change, negative = inhibition: series mostly up to about 54 µM
Procedure, shortened: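 In this counter-screen for luciferase artifacts, test compounds met substrate (10 uM each luciferin and ATP) before 10 nM enzyme started the reaction. Light output was measured 5 min later.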

[4] = Primary fluorescence-based thiol-reactive (MSTI) qHTS assay for identification of artifact compounds. (AID 1845221);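 further: series mostly up to about 54 µM; thiol-reactive compounds lower the probe fluorescence signal; nearly all actives have a fitted effect of over 65% in size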
Procedure, shortened: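 In PBS pH 7.4 with 2% DMSO, each compound met 4 uM MSTI for one hour at ambient temperature, shielded from light, before fluorescence detection.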

[5] = tested on: Nanoluciferase (engineered Oplophorus gracilirostris luciferase); assay: Primary Nanoluciferase (NLuc) qHTS assay for identification of artifact compounds. (AID 1845222);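 further: NLuc secreted into diluted conditioned medium of S16 cells; series mostly up to about 54 µM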
Procedure, shortened: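 Using secreted nanoluciferase in S16 culture medium (0.22 um filtered, 1:55 dilution), compounds were preincubated 15 min at RT. Signal was generated with Nano-Glo reagent (1:100) over 5 min.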

[6] = Primary redox qHTS assay for identification of artifact compounds. (AID 1845223)
Procedure, shortened: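 Amplex Red (25 uM) and HRP (250 mU/mL) in HBSS, with compounds for 15 min, then 250 uM DTT for 30 min, room temperature, dark. Fluorescence 525/598 nm read; normalized to DMSO and 10 uM DA3003; Hill fit.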

[7] = Quantitative High-Throughput drug screen in 47 multiple myeloma cell lines against the NCATS MIPE library collection: FR4_PLB cell viability assay (AID 1918924; further: nearly all actives have a fitted effect of over 35% in size; further: potency means the concentration at half of the fitted maximal effect)
Procedure, shortened: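 Viability readout: CellTiter-Glo luminescence following 5 min room-temperature incubation with reagent. Prior exposure: 48 h, 37C, humidified 5% CO2, 500 cells per well.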

[8] = Quantitative High-Throughput drug screen in 47 multiple myeloma cell lines against the NCATS MIPE library collection: Delta47_JCRB cell viability assay (AID 1918925; further: nearly all actives have a fitted effect of over 45% in size; further: potency means the concentration at half of the fitted maximal effect)
Procedure, shortened: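 Inhibition of cell viability is measured here. Each line was plated at 500 cells per well, treated with MIPE 4.0 drugs, kept 48 hours at 37C, then assayed for ATP content by CellTiter-Glo luminescence.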

Sequence of Phospholipid hydroperoxide glutathione peroxidase GPX4 (Homo sapiens) (P36969 whole entry, looked up): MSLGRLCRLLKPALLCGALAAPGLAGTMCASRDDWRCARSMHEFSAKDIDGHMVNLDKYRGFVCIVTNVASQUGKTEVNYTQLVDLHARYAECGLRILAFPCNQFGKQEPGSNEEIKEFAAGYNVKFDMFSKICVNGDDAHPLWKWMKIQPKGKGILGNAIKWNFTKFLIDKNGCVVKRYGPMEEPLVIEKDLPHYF
Sequence of Glutathione peroxidase 1 (Homo sapiens) (P07203 whole entry, looked up): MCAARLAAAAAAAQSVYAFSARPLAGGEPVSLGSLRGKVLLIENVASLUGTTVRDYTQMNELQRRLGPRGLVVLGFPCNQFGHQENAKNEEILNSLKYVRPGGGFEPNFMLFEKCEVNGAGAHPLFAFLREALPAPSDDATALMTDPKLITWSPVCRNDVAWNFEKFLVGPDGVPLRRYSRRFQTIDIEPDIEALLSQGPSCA

SMILES	Potency [1]	Potency [2]	Potency [3]	Potency [4]	Potency [5]	outcome [6]	Potency [7]	Potency [8]	activity change, negative = inhibition [3]	activity change, negative = thiol reactive [4]	activity, negative = inhibition [5]	redox activity (% of DA3003) [6]
CC(C)(OCc1nn(Cc2ccccc2)c2ccccc12)C(=O)O	inactive	inactive	inactive	inactive	inactive	inactive	inactive	inactive				
Cn1c(=O)c(-c2c(Cl)cccc2Cl)cc2cnc(Nc3cccc(C(=O)O)c3)nc21	inactive	inactive	379 nM (active)	inactive	inactive	inactive	5260 nM (active)	inactive				
C[C@@H](NC(=O)c1ncnc(N)c1Cl)c1ncc(C(=O)Nc2cc(C(F)(F)F)c(Cl)cn2)s1	inactive	inactive	inactive	inactive	inactive	inactive	14800 nM (active)					
CCCCc1ccc(NS(=O)(=O)c2ccc(C)c(C(=O)N3CCN(c4cccc(C)c4C)CC3)c2)cc1	inactive	inactive										
Clc1ccc(COC(Cn2ccnc2)c2ccc(Cl)cc2Cl)c(Cl)c1 (configuration not stated)	inactive	inactive										
CC1=C(C(=O)Nc2cc3cn[nH]c3cc2F)C(c2ccc(C(F)(F)F)cc2)CC(=O)N1 (configuration not stated)	inactive	inactive	inactive	inactive	inactive	inactive		inactive				
COc1ccc(-c2cc3nccn3c(Nc3ncccc3C(N)=O)n2)cc1OC	inactive	inactive	inactive	inactive	inactive	inactive	3320 nM (active)	833 nM (active)				
CCCCC(F)(F)[C@@]1(O)CC[C@H]2[C@H](CC(=O)[C@@H]2CCCCCCC(=O)O)O1	inactive	inactive	inactive	inactive	inactive		inactive	inactive				
CCC(=O)N1CCN(c2ccc(-n3c(=O)ccc4cnc5ccc(-c6cnc7ccccc7c6)cc5c43)cc2C(F)(F)F)CC1	inactive	inactive					13.2 nM (active)	16.6 nM (active)	2.1% [at 11.6 µM]	-11% [at 11.5 µM]	4.43% [at 11.6 µM]	-10.4% [at 11.5 µM]
